This excerpt belongs to a sample that is enriched for hits.
ERK EGF block: inhibitors of EGF-stimulated ERK signaling pathway; Potency, µM (top dose mostly 11.5 µM), for the others: top-dose activity change, negative = inhibition, actives largely listed as inhibitors; AID 1454; HEK293-V1b, EGF-stimulated phospho-ERK AlphaScreen; 130,000 compounds, 0.41% hits;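 also: plate controls were stimulated vehicle wells for no effect and unstimulated vehicle basal for full effect; nearly all actives have a fitted effect of over 55% in size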
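EGF-stimulated (25 nM, 5 min) phospho-ERK in HEK293 cells stably expressing V1b, cells pretreated 30 min with compound at 37C. Homogeneous AlphaScreen read on lysates.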
IMPase Li inh: cell-permeable IMPase inhibitors with lithium potentiation; CHO-M1 cells, IP1 TR-FRET (IP-One), carbachol + lithium; Potency, µM (titrated, usually from 59.4 µM), for inactives: at the highest dose activity, negative = IMPase inhibition, hits mostly inhibitors; 210,000 compounds, 0.35% hits; AID 1457;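 also: IP1 builds up when IMPase is blocked and the TR-FRET signal falls; plate controls were basal vehicle for no effect and high inhibitor control for full effect; nearly all actives have a fitted effect of over 50% in size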
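Steps: plate 2000 CHO-M1 cells per well and culture 16–30 h; add compound and lithium; incubate 30 min, 37C; add d2-IP1 tracer and Eu cryptate anti-IP1 antibody in lysis buffer; read after 10 min at room temperature.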
NPSR antag: blocks cAMP signaling of the human neuropeptide S receptor | Q6W5P4 | CHO-NPSR cells, cAMP TR-FRET, antagonist mode | Potency, µM (top dose mostly 38.3 µM), inactives show at the top dose activity change, negative = inhibition, hits mostly inhibitors | 220,000 compounds, 1% hits | AID 1461; also: nearly all actives have a fitted effect of over 50% in size
Target sequence (Q6W5P4 whole entry, looked up): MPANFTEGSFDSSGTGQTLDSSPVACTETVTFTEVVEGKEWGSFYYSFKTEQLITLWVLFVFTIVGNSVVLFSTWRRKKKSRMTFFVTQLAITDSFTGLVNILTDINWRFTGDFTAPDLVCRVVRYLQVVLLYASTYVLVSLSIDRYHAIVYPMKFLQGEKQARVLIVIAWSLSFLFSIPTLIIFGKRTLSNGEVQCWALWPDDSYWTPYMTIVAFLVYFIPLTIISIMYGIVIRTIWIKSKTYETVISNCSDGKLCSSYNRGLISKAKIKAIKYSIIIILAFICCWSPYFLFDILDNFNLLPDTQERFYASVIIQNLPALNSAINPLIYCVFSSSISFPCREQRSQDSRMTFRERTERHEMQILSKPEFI
The depositor's hits bear a star; ? = inconclusive; . = no result given; ! = not active in a repeat; [ ] = dose if it differs, or a comment. Calls follow the shape of the dose curve; as a rule, active = well fitted curve in the direction sought with a large enough effect; inconclusive = small, poorly fitted or top-dose-only effect, or another doubt; inactive = no such curve, though single readings can be large; an effect the other way counts as inactive or inconclusive. Unless noted, % is scaled to controls: 0 for no effect and ±100 for the full control effect; potency is read from the fitted curve at half-maximal effect.

SMILES	ERK EGF block	IMPase Li inh	NPSR antag
C=CC1=C2C=C(C3CC3)N(C3CCCCC3)C=C2C(=O)C(C)(OC(=O)c2ccco2)C1=O (stereo not drawn)	.	0%	.
COc1cc(-c2ccc(N=Nc3ccc4c(S(=O)(=O)O)cc(S(=O)(=O)O)c(N)c4c3O)c(OC)c2)ccc1N=Nc1ccc2c(S(=O)(=O)O)cc(S(=O)(=O)O)c(N)c2c1O	-7%	139%	.
CCn1c2c(c3cc(Br)ccc31)CCC/C2=N\O	.	11µM*	22%[46.1 µM]
O=C(O)/C=C\C(=O)Nc1cccc2c1-c1ccccc1C2=O	.	-5%	.
CCOc1ccc(NC(=O)CS(=O)(=O)c2cn(C)c3ccccc23)cc1	.	30%[38.3 µM]	-13%[46.1 µM]
COc1ccccc1N=c1oc2cc(O)ccc2cc1C(=O)NCC1CCCO1 (stereo not drawn)	.	-4%[38.3 µM]	?
COc1cccc(Cn2c(=O)cnc3cnc(Nc4ccccc4)nc32)c1	.	12%	.
Cc1ccc(S(=O)(=O)COCCN2CCN(S(=O)(=O)c3ccc(C)cc3)CCC2=O)cc1	.	0%	.
COc1ccc2c(C)cc(SCC(=O)Nc3ncc(Cl)cc3Cl)nc2c1	-5%	13µM*	?
COc1cccc(-c2nn3c(-c4ccco4)nnc3s2)c1	.	11µM*	-28%[46.1 µM]
Cc1nn(-c2ccccc2)c(Cl)c1/C=C1\SC(=S)NC1=O	.	35%[38.3 µM]	10µM*
COc1ccc(C(=O)/C=C/Sc2nc3ccccc3o2)cc1	28µM*	.	?
CCCCc1cc2c(cn1)=C(OC(=O)c1ccco1)C(C)(OC(=O)CC)C(=O)C=2 (stereo not drawn)	.	5%	.
C[C@@H]1Cc2c(O)c(O)cc(O)c2C(=O)O1	9%[57.5 µM]	.	16%
Cc1ccccc1Nc1c(-c2ccccn2)nc2ccccn12	27%	3%	-50%
N#Cc1c(-c2ccccc2)nc(SCC(=O)N(c2ccccc2)c2ccccc2)[nH]c1=O	4%	-18%	-14%
CCCCCCCCn1ccc(=N)cc1	-5%[57.5 µM]	.	-20%
Cc1cccc(C)c1NC(=O)C[N+](C)(C)C	14%	26%	7%[46.1 µM]
COc1cc2ccc(=O)oc2cc1OCC(O)C(C)(C)O (stereo not drawn)	-11%[57.5 µM]	.	3%
COc1ccccc1OCCOc1ccc(/C=C2/C(=N)N3OC(C)=CC3=NC2=O)cc1OC	.	6%[38.3 µM]	-9%[46.1 µM]
Oc1cc(CN2COc3ccccc32)c(O)cc1CNC1CCCCC1	.	-5%	.
CCc1ccc(N=c2c([N+](=O)[O-])nn(-c3ccc4c(c3)OCCO4)n2O)cc1	28µM*	7%	15%
O=[N+]([O-])c1cccc(-c2ccc(C(=S)N3CCOCC3)o2)c1	2%	2%	-15%
COc1cc(OC)cc(-n2nnnc2SCC(=O)Nc2ccc(C(C)=O)cc2)c1	.	3.5µM*	9%[46.1 µM]
Nc1ccc(-c2nc3ccc(N)cc3[nH]2)cc1	-7%	-29%	-49%
SMILES	ERK EGF block	IMPase Li inh	NPSR antag
COc1cccc(N2CCN(c3ncnc4c3[nH]c3ccc(F)cc34)CC2C)c1 (stereo not drawn)	.	32%[38.3 µM]	2.5µM*
Oc1[nH]c2ccccc2c1N=NC(=S)NCC1CCCO1 (stereo not drawn)	5%	-3%	-26%
CC(C)C1Cc2c(sc3c2c(=O)n(-c2ccccc2)c2n[nH]c(=S)n32)CO1 (stereo not drawn)	9%[57.5 µM]	.	-26%
COc1ccc(C2C=C(c3ccc(Br)cc3)Nc3nc(N4C(=O)CCC4=O)nn32)cc1 (stereo not drawn)	.	1%[38.3 µM]	-11%[46.1 µM]
COc1ccc(-n2c(=S)[nH]c3c(oc4ccccc43)c2=O)cc1	3%	6.3µM*	-46%
COC(=O)c1ccc(Oc2c(C)oc3c(CN4CCN(C)CC4)c(O)ccc3c2=O)cc1	.	13µM*	0%[46.1 µM]
COc1ccc(CNc2nc(-c3ccccc3OC)nc3ccccc23)c(OC)c1	30%	18%	.
O=c1c(-c2ccc(F)cc2)nc2cnc(N3CCOCC3)nc2n1Cc1ccc(F)cc1	.	6%	.
CCCCS(=N)(=O)CC[C@H](N)C(=O)O (stereo partly drawn)	-3%	12%	6%[46.1 µM]
CCn1ccc2cc(OC)ccc2c1=S	.	11µM*	4%[46.1 µM]
Oc1ccc2ccccc2c1N=Nc1ccc(F)cc1	13µM*	.	2%
CC(=O)Nc1nc(C)c(C(C)=O)s1	.	28%[38.3 µM]	5%[46.1 µM]
O=C(c1cccs1)N1CCc2c([nH]c3ccccc23)C1c1ccccn1 (stereo not drawn)	-9%[57.5 µM]	7%	?
CC[C@H](C)C(=O)O[C@H]1CCC=C2C=C[C@H](C)[C@H](CC[C@@H]3C[C@@H](O)CC(=O)O3)[C@H]21	?	-12%	16µM*!
O=c1c(-c2cc(F)cc(F)c2)nc2cnc(N3CCNCC3)nc2n1-c1ccccc1	.	4%	.
c1cc2c3c(c1)ccc1cccc(c13)C2	.	-21%	.
COc1ccc(C(=O)N/C(N)=N/c2nc3ccccc3o2)cc1	.	-18%[38.3 µM]	-15%[46.1 µM]
O=C(NNC(=S)NC1CCCCC1)c1sc2ccccc2c1Cl	2%	6%	-20%
N=C(N)c1ccc(N2CCN(C3CCN(CC(=O)O)CC3)CC2)cc1	3%	-10%	.
COC(=O)c1sc(NC(=S)NC(=O)c2ccccc2F)nc1C	3%	?	13µM*
O=C(COC(=O)c1ccccc1C(=O)c1ccc(Cl)c([N+](=O)[O-])c1)NC1CCCCCC1	.	49%[38.3 µM]	10µM*
Oc1[nH]c2ccccc2c1N=Nc1ccc(F)cc1	-1%	2%	-2%
CCc1ccc(C2=NN(c3ccc(S(N)(=O)=O)cc3)C(c3ccc(F)cc3)C2)cc1 (stereo not drawn)	.	-28%[38.3 µM]	10µM*
COc1ccccc1Oc1c(C)oc2c(CN3CCN(C)CC3)c(O)ccc2c1=O	.	-18%[38.3 µM]	6%[46.1 µM]
COc1cc2nc(=S)n3[nH]c(COc4ccccc4C)nc3c2cc1OC	-2%	-10%	-3%
SMILES	ERK EGF block	IMPase Li inh	NPSR antag
CC(=O)Nc1ccc(-c2cc(-c3ccccc3)nc(-c3ccccc3)n2)cc1	4%	8.9µM*	?
C=CCNC(=O)c1ccc(Sc2ccc(C)cc2)c([N+](=O)[O-])c1	.	7%[38.3 µM]	-26%[46.1 µM]
CN1\C(=C/C=C/C=C/C=[N+](C)C)C(C)(C)c2ccccc21	16µM*	1%	10µM*
CCn1c(=O)cc(C(=O)OC)sc1=Nc1ccc(F)c(F)c1	.	7%[38.3 µM]	-8%[46.1 µM]
COc1ccc(-c2nc3c(c4c2C[C@H](c2ccccc2)OC4)CN(C(=O)NCc2ccco2)CC3)c(C)c1	.	4%	.
O=C1c2ccccc2C(=O)c2c(NC3CCCCC3)ccc(Nc3ccc(S(=O)(=O)O)cc3)c21	.	11%	.
Cn1cccc1C(=O)N1CCC[C@@]2(CCN(C(c3ccccc3)c3ccccc3)C2)C1	1%	3%	.
CC(C)(C)CC(=O)Nc1nnc(-c2cccs2)s1	.	11µM*	-1%[46.1 µM]
CCOC(=O)c1c(NC(=O)C2C3C=CC(CC3)C2C(=O)O)sc(C)c1C (stereo not drawn)	-5%	-7%	5%
CN(N=O)c1ccc(/C=C\c2ccnc3ccccc23)cc1	.	4%	.
